From the supplement of paper PMC10849652
About 8,800 targets were measured; listed, in parts, are those with a hit and a random draw of the rest. About 0.5% of all pairs of compound and target were hits.

How the values were obtained:
Assay in all cases: log2 fold change, soluble protein after heating vs DMSO (PISA); higher = thermal stabilisation; K562 lysate, 10 uM; active = over 0.2 and 3.5 SD of the protein, either way, in both replicates (recomputed)
erlotinib = compound: C#Cc1cccc(Nc2ncnc3cc(OCCOC)c(OCCOC)cc23)c1 [erlotinib]
In short: (§1)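 Quantification was by TMTpro 16plex LC-MS/MS with equalised channel sums, applied to the supernatant after 21,000xg for 90 min. Samples were crude K562 extract at 1 mg/mL protein in PBS pH 7.4 with 1 mM MgCl2, treated with 10 μM compound for 30 min, heated for 3 min across 48°C-58°C, pooled and brought to 0.5% NP-40 at 4°C. Values are log-two fold changes in thermal stability relative to solvent controls, from duplicates.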

[1] = compound: C/C(=N\NC(=O)C1=CC(=CC=C1)S(=O)(=O)N2CCOCC2)/C3=C(C=CC(=C3)Cl)O
In short: as §1

[2] = compound: C1=CC(=CC=C1C2=NC3=C(N2)C=C(C=C3)C(=O)N)OC4=CC=C(C=C4)Cl
In short: as §1

[3] = compound: C1=CC2=C(C=CC(=C2)/C=C\3/C(=O)NC(=NCC4=CC=CS4)S3)N=C1
In short: as §1

[4] = compound: C1=CC2=NC=CN=C2C=C1/C=C/3\C(=O)NC(=O)S3
In short: as §1

[5] = compound: C1=CC=C(C=C1)C2=NC(=C(N2)C3=CC=NC=C3)C4=CC(=C(C=C4)Cl)O
In short: as §1

[6] = compound: C1=CC=C2C(=C1)C3=NNC4=CC=CC(=C43)C2=O
In short: as §1

[7] = compound: C1CCN(C1)C(=O)NC2=CC=CC(=C2)NC3=NC=C(C(=N3)NCCC4=CN=CN4)Br
In short: as §1

[8] = compound: C1CN(CCC1(CC2=CC=C(C=C2)Cl)N)C3=NC=NC4=C3C=CN4
In short: as §1

IRAK-1-4 Inhibitor I = compound: C1COCCN1CCN2C3=CC=CC=C3N=C2NC(=O)C4=CC(=CC=C4)[N+](=O)[O-] [IRAK-1-4 Inhibitor I]
In short: as §1

ibrutinib = compound: C=CC(=O)N1CCC[C@@H](n2nc(-c3ccc(Oc4ccccc4)cc3)c3c(N)ncnc32)C1 [ibrutinib]
In short: as §1

[9] = compound: CC(=O)c1cnc2ccc(-c3cc(Cl)c(O)c(Cl)c3)nc2c1N[C@H]1CC[C@H](CN(C)C)CC1
In short: as §1

ralimetinib = compound: CC(C)(C)Cn1c(N)nc2ccc(-c3[nH]c(C(C)(C)C)nc3-c3ccc(F)cc3)nc21 [ralimetinib]
In short: as §1

[10] = compound: CC(C)(O)CC(=O)NCCn1ccc2ncnc(Nc3ccc(Oc4cccc(C(F)(F)F)c4)c(Cl)c3)c21
In short: as §1

[11] = compound: CC(C)C1=C2N=C(C=C(N2N=C1)NCC3=CC=CC=C3)NCCCCCCN
In short: as §1

[12] = compound: CC1=C(C(CC(=O)N1)C2=CC=C(C=C2)C(F)(F)F)C(=O)NC3=C(C=C4C(=C3)C=NN4)F
In short: as §1

[13] = compound: CC1=C(C2=C(C=C1)C(=O)C3=CC=CC=C3N2CCCN)C
In short: as §1

[14] = compound: CC1=C(C=C(C=C1)NC(=O)C2=CC(=CC=C2)C(C)(C)C#N)NC3=CC4=C(C=C3)N=CN(C4=O)C
In short: as §1

[15] = compound: CC1=C(C=C(C=C1)NC(=O)C2=CC(=CC=C2)N(C)C)NC(=O)C3=CC=C(C=C3)O
In short: as §1

[16] = compound: CC1=CC=C(C=C1)SC2=C3C=C(SC3=CN=C2)C(=O)N
In short: as §1

Measured: log2 fold change

MAP2K1 (UniProt Q02750)
active: [9] 0.519
inactive: erlotinib 0.016 | [1] 0.04 | [2] -0.026 | [3] -0.02 | [4] -0.012 | [5] -0.006 | [6] 0.188 | [7] 0.105 | [8] 0.077 | IRAK-1-4 Inhibitor I 0.011 | ibrutinib 0.204 | ralimetinib -0.021 | [10] 0.075 | [11] 0 | [12] -0.024 | [13] -0.04 | [14] 0.007 | [15] -0.012 | [16] -0.004

KIF22 (UniProt Q14807)
inactive: erlotinib 0.012 | [1] -0.074 | [2] 0.076 | [3] -0.147 | [4] -0.007 | [5] -0.063 | [6] -0.123 | [7] 0.026 | [8] 0.05 | IRAK-1-4 Inhibitor I 0.06 | ibrutinib 0.012 | [9] -0.02 | ralimetinib 0.006 | [10] -0.27 | [11] 0.028 | [12] 0.016 | [13] -0.142 | [14] 0.143 | [15] -0.027 | [16] -0.117

LBR (UniProt Q14739)
inactive: erlotinib 0.03 | [1] 0.052 | [2] -0.066 | [3] -0.021 | [4] -0.081 | [5] -0.028 | [6] -0.08 | [7] -0.032 | [8] 0.005 | IRAK-1-4 Inhibitor I 0.028 | ibrutinib 0.034 | [9] -0.01 | ralimetinib 0.019 | [10] -0.121 | [11] -0.029 | [12] 0.018 | [13] 0.065 | [14] -0.089 | [15] -0.026 | [16] -0.036

MIF4GD isoform 3 (UniProt A9UHW6)
Sequence of UniProt A9UHW6 (A9UHW6 whole entry, looked up): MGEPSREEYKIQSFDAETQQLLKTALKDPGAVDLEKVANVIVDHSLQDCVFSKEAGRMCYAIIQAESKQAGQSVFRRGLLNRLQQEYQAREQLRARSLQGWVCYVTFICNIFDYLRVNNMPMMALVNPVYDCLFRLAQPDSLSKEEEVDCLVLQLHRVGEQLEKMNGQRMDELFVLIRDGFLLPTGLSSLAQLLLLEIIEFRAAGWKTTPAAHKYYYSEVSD
inactive: erlotinib -0.006 | [1] 0.041 | [2] 0.03 | [3] 0.028 | [4] -0.073 | [5] 0.039 | [6] -0.03 | [7] -0.052 | [8] 0.051 | IRAK-1-4 Inhibitor I -0.04 | ibrutinib 0.108 | [9] -0.032 | ralimetinib -0.04 | [10] -0.014 | [11] 0.016 | [12] -0.002 | [13] -0.049 | [14] 0 | [15] -0.04 | [16] -0.004

LTN1 isoform 3 (UniProt O94822)
inactive: erlotinib 0.028 | [1] 0.021 | [2] -0.065 | [3] -0.005 | [4] 0.003 | [5] -0.022 | [6] -0.045 | [7] -0.019 | [8] 0.023 | IRAK-1-4 Inhibitor I 0.006 | ibrutinib -0.036 | [9] 0.018 | ralimetinib 0.016 | [10] -0.066 | [11] 0.079 | [12] 0.001 | [13] -0.009 | [14] -0.018 | [15] 0.075 | [16] 0.019

MAP3K4 (UniProt Q9Y6R4)
inactive: erlotinib 0.051 | [1] -0.027 | [2] -0.026 | [3] 0.011 | [4] -0.014 | [5] 0.018 | [6] 0.105 | [7] 0.051 | [8] -0.101 | IRAK-1-4 Inhibitor I -0.013 | ibrutinib 0.046 | [9] 0.19 | ralimetinib 0 | [10] 0.005 | [11] -0.039 | [12] -0.015 | [13] -0.012 | [14] -0.006 | [15] -0.001 | [16] -0.027

KMT2A isoform 3 (UniProt Q03164)
Sequence of UniProt Q03164 (Q03164 whole entry, looked up): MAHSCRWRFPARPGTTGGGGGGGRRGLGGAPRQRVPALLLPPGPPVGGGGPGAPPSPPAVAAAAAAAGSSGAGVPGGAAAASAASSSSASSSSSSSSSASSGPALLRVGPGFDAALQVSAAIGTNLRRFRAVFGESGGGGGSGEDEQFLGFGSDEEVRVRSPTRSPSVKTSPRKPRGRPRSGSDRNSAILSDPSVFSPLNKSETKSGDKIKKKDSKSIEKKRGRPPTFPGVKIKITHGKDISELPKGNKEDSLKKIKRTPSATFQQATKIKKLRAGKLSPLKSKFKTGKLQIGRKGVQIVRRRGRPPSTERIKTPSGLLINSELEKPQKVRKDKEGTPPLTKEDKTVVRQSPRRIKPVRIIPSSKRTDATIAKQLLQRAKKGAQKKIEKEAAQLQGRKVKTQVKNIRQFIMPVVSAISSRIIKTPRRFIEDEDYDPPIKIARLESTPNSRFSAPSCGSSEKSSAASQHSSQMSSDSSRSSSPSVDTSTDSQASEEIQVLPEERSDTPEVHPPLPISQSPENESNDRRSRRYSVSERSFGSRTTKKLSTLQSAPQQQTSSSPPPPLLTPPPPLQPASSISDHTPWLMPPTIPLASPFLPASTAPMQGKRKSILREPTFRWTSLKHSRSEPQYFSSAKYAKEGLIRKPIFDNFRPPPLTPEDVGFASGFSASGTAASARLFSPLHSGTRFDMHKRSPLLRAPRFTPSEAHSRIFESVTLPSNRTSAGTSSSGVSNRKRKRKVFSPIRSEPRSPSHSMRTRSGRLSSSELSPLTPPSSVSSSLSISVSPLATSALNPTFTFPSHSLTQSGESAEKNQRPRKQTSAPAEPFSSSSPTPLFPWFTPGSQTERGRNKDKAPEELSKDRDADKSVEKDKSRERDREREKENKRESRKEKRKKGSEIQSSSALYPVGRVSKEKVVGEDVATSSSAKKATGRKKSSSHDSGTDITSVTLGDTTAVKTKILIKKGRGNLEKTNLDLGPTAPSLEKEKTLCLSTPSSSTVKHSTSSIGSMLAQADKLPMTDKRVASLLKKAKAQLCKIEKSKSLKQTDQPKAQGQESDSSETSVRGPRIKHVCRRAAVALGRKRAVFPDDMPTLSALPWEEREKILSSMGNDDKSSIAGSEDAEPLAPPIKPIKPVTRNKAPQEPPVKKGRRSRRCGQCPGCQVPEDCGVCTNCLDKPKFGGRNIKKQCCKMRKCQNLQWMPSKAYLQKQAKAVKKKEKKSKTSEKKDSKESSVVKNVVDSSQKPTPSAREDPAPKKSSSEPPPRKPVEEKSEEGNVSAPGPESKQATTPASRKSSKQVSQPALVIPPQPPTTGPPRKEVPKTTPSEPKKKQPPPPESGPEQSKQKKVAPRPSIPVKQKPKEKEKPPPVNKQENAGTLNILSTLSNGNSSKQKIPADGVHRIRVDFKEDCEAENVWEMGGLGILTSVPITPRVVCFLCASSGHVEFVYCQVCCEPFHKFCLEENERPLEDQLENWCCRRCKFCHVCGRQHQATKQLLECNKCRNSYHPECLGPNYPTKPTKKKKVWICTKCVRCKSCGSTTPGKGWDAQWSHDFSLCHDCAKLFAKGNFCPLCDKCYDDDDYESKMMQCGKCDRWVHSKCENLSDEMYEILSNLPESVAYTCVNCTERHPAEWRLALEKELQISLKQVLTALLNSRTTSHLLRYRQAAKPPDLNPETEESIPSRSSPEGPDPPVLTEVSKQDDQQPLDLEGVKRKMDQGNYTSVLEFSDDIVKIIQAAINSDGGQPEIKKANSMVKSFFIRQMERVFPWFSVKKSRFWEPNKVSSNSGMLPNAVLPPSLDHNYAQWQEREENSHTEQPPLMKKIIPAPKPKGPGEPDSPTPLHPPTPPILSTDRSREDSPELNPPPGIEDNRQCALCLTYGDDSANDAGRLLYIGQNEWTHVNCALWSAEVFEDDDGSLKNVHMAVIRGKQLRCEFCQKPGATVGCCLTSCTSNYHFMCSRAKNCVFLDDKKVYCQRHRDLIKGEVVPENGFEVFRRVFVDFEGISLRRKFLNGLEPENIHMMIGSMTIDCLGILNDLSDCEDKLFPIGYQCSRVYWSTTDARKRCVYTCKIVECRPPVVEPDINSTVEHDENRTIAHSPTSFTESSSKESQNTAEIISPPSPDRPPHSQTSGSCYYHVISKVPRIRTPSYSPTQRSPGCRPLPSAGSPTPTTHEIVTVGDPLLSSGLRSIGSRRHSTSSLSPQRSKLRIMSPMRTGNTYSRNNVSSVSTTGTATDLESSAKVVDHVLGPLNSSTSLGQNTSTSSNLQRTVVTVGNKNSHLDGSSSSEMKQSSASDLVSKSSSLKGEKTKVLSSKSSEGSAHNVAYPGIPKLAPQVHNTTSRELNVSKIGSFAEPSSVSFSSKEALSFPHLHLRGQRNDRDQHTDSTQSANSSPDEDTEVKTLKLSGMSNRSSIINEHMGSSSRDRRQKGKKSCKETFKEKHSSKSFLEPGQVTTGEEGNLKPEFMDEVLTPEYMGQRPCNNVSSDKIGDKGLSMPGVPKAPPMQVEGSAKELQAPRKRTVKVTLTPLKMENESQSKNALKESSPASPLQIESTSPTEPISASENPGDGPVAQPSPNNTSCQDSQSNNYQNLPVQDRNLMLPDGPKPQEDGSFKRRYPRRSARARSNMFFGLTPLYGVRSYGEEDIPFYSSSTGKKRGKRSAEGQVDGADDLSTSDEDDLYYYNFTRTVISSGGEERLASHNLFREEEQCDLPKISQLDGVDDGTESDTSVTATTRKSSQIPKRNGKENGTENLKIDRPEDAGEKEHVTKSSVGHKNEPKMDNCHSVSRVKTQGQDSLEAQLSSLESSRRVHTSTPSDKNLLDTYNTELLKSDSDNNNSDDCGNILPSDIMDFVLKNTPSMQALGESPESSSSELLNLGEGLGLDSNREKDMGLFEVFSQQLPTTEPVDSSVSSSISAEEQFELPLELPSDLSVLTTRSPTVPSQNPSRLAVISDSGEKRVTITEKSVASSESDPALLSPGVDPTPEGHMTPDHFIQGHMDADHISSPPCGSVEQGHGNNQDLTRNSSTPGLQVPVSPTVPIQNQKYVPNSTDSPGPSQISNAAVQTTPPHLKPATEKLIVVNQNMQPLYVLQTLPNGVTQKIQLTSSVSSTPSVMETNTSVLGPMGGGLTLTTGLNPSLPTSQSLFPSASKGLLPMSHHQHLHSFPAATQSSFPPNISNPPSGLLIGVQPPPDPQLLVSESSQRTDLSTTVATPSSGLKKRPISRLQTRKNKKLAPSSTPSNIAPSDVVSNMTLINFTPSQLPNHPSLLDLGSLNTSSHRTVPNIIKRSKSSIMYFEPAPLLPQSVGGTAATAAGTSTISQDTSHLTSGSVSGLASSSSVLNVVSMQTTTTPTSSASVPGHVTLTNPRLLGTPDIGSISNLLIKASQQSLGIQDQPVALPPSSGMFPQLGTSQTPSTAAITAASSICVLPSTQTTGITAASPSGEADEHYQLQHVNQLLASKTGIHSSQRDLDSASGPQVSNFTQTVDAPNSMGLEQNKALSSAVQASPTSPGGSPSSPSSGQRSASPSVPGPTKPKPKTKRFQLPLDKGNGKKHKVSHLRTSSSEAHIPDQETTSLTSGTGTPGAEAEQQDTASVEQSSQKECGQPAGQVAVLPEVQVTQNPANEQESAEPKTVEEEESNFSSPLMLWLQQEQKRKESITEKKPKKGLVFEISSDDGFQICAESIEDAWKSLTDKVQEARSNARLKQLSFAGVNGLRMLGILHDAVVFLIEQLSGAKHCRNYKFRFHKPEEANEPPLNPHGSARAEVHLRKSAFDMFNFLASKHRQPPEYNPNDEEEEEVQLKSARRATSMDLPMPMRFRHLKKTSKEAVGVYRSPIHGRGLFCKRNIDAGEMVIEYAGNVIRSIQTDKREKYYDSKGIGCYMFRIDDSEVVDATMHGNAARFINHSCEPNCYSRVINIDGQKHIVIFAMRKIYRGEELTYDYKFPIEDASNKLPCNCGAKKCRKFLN
inactive: erlotinib -0.022 | [1] 0.351 | [2] 0.041 | [3] -0.047 | [4] -0.014 | [5] -0.069 | [6] -0.004 | [7] 0.005 | [8] -0.06 | IRAK-1-4 Inhibitor I 0.07 | ibrutinib -0.054 | [9] 0.005 | ralimetinib -0.008 | [10] -0.117 | [11] 0.019 | [12] -0.114 | [13] -0.047 | [14] -0.046 | [15] 0.025 | [16] 0

METTL7A (UniProt Q9H8H3)
inactive: erlotinib 0.029 | [1] 0.043 | [2] 0.183 | [3] 0.008 | [4] -0.041 | [5] 0.048 | [6] -0.016 | [8] 0.06 | IRAK-1-4 Inhibitor I 0.036 | ibrutinib 0.113 | [9] -0.055 | ralimetinib 0.036 | [10] -0.025 | [11] 0.017 | [12] 0.016 | [13] -0.055 | [14] 0.068 | [15] -0.033 | [16] -0.035
active: [7] 0.385

MED17 (UniProt Q9NVC6)
inactive: erlotinib -0.017 | [1] 0.062 | [2] 0.019 | [3] 0.065 | [4] -0.017 | [5] 0.014 | [6] -0.055 | [7] -0.007 | [8] -0.03 | IRAK-1-4 Inhibitor I -0.012 | ibrutinib 0.018 | [9] 0.003 | ralimetinib 0 | [10] -0.003 | [11] -0.017 | [12] 0.04 | [13] 0.019 | [14] 0 | [15] 0.021 | [16] 0.001

MIPEP (UniProt Q99797)
inactive: erlotinib -0.048 | [1] -0.06 | [2] 0.005 | [3] 0.021 | [4] 0.019 | [5] -0.029 | [6] -0.008 | [7] 0.006 | [8] 0.005 | IRAK-1-4 Inhibitor I -0.004 | ibrutinib 0.041 | [9] 0.054 | ralimetinib 0.027 | [10] 0.07 | [11] -0.02 | [12] -0.001 | [13] -0.003 | [14] -0.067 | [15] 0.044 | [16] 0.003

LUC7L (UniProt Q9NQ29)
inactive: erlotinib -0.024 | [1] 0.021 | [2] -0.097 | [3] 0.015 | [4] -0.067 | [5] -0.023 | [6] 0.01 | [7] -0.02 | [8] -0.004 | IRAK-1-4 Inhibitor I -0.026 | ibrutinib 0.007 | [9] 0.003 | ralimetinib 0.008 | [10] 0.027 | [11] 0.056 | [12] 0.002 | [13] 0.007 | [14] -0.04 | [15] -0.01 | [16] 0.02

MGAT5 (UniProt Q09328)
Sequence of UniProt Q09328 (Q09328 whole entry, looked up): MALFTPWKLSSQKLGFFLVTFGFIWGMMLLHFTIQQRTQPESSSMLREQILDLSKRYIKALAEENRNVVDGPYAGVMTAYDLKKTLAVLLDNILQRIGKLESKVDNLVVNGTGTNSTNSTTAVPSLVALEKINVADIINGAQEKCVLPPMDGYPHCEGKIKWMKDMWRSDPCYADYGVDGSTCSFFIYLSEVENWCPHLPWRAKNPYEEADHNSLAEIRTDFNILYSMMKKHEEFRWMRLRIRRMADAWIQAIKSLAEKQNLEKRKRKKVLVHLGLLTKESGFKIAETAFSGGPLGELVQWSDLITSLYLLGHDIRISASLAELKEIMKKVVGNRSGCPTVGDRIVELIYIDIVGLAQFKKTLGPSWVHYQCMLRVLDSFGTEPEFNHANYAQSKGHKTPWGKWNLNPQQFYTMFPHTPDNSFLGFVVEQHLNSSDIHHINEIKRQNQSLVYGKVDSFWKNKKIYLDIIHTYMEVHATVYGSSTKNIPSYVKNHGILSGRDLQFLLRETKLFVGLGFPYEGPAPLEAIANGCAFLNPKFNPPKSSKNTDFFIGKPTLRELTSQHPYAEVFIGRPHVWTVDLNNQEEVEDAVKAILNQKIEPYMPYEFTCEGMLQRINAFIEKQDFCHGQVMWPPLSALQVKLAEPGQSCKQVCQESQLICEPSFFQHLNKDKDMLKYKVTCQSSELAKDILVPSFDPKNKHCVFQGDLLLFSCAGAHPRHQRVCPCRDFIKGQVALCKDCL
inactive: erlotinib 0.037 | [1] 0.03 | [2] 0.087 | [3] 0.044 | [4] 0.078 | [5] -0.003 | [6] 0.132 | [7] -0.03 | [8] 0.066 | IRAK-1-4 Inhibitor I -0.05 | ibrutinib 0.038 | [9] 0.014 | ralimetinib 0.001 | [10] 0.039 | [11] -0.045 | [12] -0.084 | [13] 0.005 | [14] -0.002 | [15] -0.004 | [16] 0.014

MAP4 isoform 5 (UniProt P27816)
active: [3] -0.495
inactive: erlotinib -0.086 | [1] 0.041 | [2] -0.251 | [4] -0.035 | [5] -0.019 | [6] 0.121 | [7] -0.05 | [8] 0.026 | IRAK-1-4 Inhibitor I 0.112 | ibrutinib 0.172 | [9] 0.027 | ralimetinib -0.1 | [10] -0.166 | [11] 0.03 | [12] 0.048 | [13] 0.019 | [14] 0.012 | [15] 0.082 | [16] 0.047

LIMK2 isoform 3 (UniProt P53671)
inactive: erlotinib -0.013 | [1] -0.038 | [2] -0.048 | [3] 0.062 | [4] 0.053 | [5] 0.016 | [6] 0.003 | [7] -0.002 | [8] 0.001 | IRAK-1-4 Inhibitor I -0.031 | ibrutinib 0.129 | [9] 0.003 | ralimetinib 0 | [10] 0.018 | [11] 0.008 | [12] -0.03 | [13] -0.005 | [14] 0.175 | [15] 0.013 | [16] -0.073

LAMP1 (UniProt P11279)
inactive: erlotinib 0.024 | [1] 0.012 | [2] 0.021 | [3] -0.009 | [4] 0.012 | [5] 0.006 | [6] -0.006 | [7] -0.023 | [8] 0.038 | IRAK-1-4 Inhibitor I 0.091 | ibrutinib 0.034 | [9] -0.031 | ralimetinib -0.003 | [10] -0.11 | [11] 0.008 | [12] 0.01 | [13] 0.003 | [14] 0.022 | [15] -0.04 | [16] -0.032

MPI (UniProt P34949)
inactive: erlotinib 0.02 | [1] 0.045 | [2] 0.046 | [3] -0.018 | [4] -0.014 | [5] 0.022 | [6] -0.02 | [7] -0.003 | [8] 0.038 | IRAK-1-4 Inhibitor I 0.035 | ibrutinib 0.029 | [9] 0.031 | ralimetinib -0.06 | [10] 0.009 | [11] -0.039 | [12] -0.004 | [13] -0.051 | [14] 0.055 | [15] -0.012 | [16] -0.013
